Shown is part of a subset that was picked to be rich in hits.
TTR transcr act: increases transthyretin transcription; AID 1117267; 92,000 compounds, 1.3% hits; SH-SY5Y TTR promoter Gaussia luciferase, luminescence; 100% = recombinant luciferase protein wells; activation, % at 16.7 µM;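 active = activation above the mean of all tested compounds plus 3 SD, cut at about 9.5% in these data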;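 also: cells exposed to compounds for one day before reading; 0% = median of all test compound wells on the plate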
TTR inh HuH7: counter-screen for TTR activators: TTR transcription inhibitors in HuH7 cells | shares compounds with TTR transcr act | HuH7 TTR promoter-Gaussia luciferase reporter, luminescence | inhibition, % at 16.7 µM | 1,100 compounds, 4% hits | AID 1117279;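 active = average inhibition above the solvent-only control wells' mean plus 3 SD, cut at about 15% in these data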;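 also: 0% = cells with DMSO only and 100% = cells with inhibitor control FD; inhibitors lower well luminescence so higher value means more inhibition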
TTR up confirm: confirmation of human transthyretin transcription activators. activation, % at 16.7 µM. shares compounds with TTR transcr act. SHSY5Y TTR promoter Gaussia luciferase, luminescence; 100% = purified Lucia enzyme wells, no cells. 1,100 tested, under 10 active. AID 1117280;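 active = mean activation above a set limit taken from the earlier primary screen, cut at about 11% in these data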;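 also: 0% = DMSO-treated cells and 100% = recombinant Lucia luciferase without cells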
* = called active by the depositor.

SMILES | TTR transcr act | others
O=C(NCCCc1ccccc1)OC1CC2CC1[C@H]1CCCCN1C2 (stereo partly drawn) | 1
Cc1oc(-c2cccc(Br)c2)[n+]([O-])c1C | -1
COc1ccc(/C=C(\NC(=O)c2ccccc2Cl)C(=O)NCCCC(=O)O)cc1 | 0
CCCCN1C(=O)C(O)(CC(=O)c2ccccn2)c2ccccc21 (stereo not drawn) | 1
C[C@H]1CN([C@@H](C)CO)C(=O)CCCn2nncc2CO[C@H]1CN(C)C(=O)c1cc(-c2ccccc2)on1 | 14* | TTR inh HuH7=-7;TTR up confirm=-1
Cc1ccccc1Sc1ncnc2onc(C)c12 | -4
O=[N+]([O-])c1cccn2cc(-c3ccc(Br)cc3)nc12 | 11* | TTR inh HuH7=6;TTR up confirm=-1
C=CCN1C(=O)[C@H](CC(=O)N2CCN(C(=O)C3CC3)CC2)[C@@]2(C(=O)OCC)CCCC=C12 | 0
O=C(NCc1ccncc1)c1nc(-c2cccs2)no1 | 7
COc1ccc(NC(=O)Cn2c(=O)n(CC3CCCO3)c(=O)c3cc(OC)c(OC)cc32)c(OC)c1 (stereo not drawn) | 0
COc1ccc(S(=O)(=O)N2CCN(c3ccccc3OC)CC2)cc1C(=O)N1CCCCC1 | -1
COc1ccc(-n2c(SCC(=O)NCC3CCCO3)nc3c(c2=O)SC(C)C3)cc1 (stereo not drawn) | 6
CC(=O)O[C@H](COc1c2ccoc2cc2oc(=O)ccc12)C(C)(C)O | -1
CC(C)(C)OC(=O)CNC(=O)c1[nH]cnc1C(=O)NCC(=O)OCc1ccccc1 | 0
O=C(NNC(=O)c1ccccc1O)c1ccc(Br)cc1 | 1
Cc1cc(C)n(CCCNC(=O)C(C)(C)Oc2ccc(Cl)cc2)n1 | 1
Oc1ccccc1N1CCN(c2nnnn2-c2ccccc2)CC1 | 0
CCOc1ccccc1NC(=O)CCCCCN1C(=O)[C@@H]2Cc3ccccc3CN2C1=O | 0
C/C(=N/NC(=O)Cc1cccn1C)c1ccccc1 | 0
CC(/C=N\NC(=O)Cn1cncn1)=C/c1ccc(C(C)C)cc1 | 0
CSCC(=O)Nc1cc(C)on1 | 8
CCN1C[C@@H]2[C@@H]3C(=O)N(Cc4ccccc4)C(=O)[C@@H]3[C@](C)(C(=O)OC)N2C1=NC1CCCCC1 | 25* | TTR inh HuH7=-2;TTR up confirm=0
C#CCOCCOCCOCCNc1nc(N2CCN(C(=O)[C@H](CO)n3cc([C@@H](N)C(C)C)nn3)CC2)nc(N2CCN(C(=O)[C@H](CCCCN)n3cc([C@@H](N)[C@H](C)CC)nn3)CC2)n1 | 19* | TTR inh HuH7=-4;TTR up confirm=1
CCN(CC)S(=O)(=O)c1ccc(N2CCOCC2)c(NC(=O)Cc2ccc(Cl)cc2)c1 | -3
O=C(O)CCn1cc(-c2ccc(Cl)cc2)nc1-c1ccc(Cl)nc1 | 9.7* | TTR inh HuH7=-8;TTR up confirm=1
SMILES | TTR transcr act | others
O=C(NCc1ccccc1Cl)NC(=O)c1ccccc1 | 0
O=C(CCc1ccc(S(=O)(=O)N2CCOCC2)cc1)OCC(=O)c1ccccc1 | 0
Cc1ccc(C(=O)N2CCCC(N3CCN(c4cccc(C(F)(F)F)c4)CC3)C2)s1 (stereo not drawn) | 0
Cc1cccc(C(=O)NC(=S)NC(C)c2ccccc2)c1 (stereo not drawn) | -1
O=C(NC(=S)N1CCCCC1CO)c1cc(Br)ccc1Cl (stereo not drawn) | 0
Cc1cc(C(=O)N2CCc3ccccc32)n(-c2ccccc2)n1 | 10* | TTR inh HuH7=21*;TTR up confirm=11*
C=CC(=O)NC1CCCCN(CC)C1=O (stereo not drawn) | 4
Cc1cccc(NC(=O)C2CCN(S(=O)(=O)c3ccc4c(c3)C(C)(C)C(=O)N4C)CC2)c1C | 4
CCN1C(=O)[C@H]2[C@H]3CN=C(SCc4ccc(C#N)cc4)N3[C@@](C)(C(=O)OC)[C@H]2C1=O | -1
C[C@H]1[C@@H](NC(=O)c2cccc(N(C)C)c2)CC[C@@]23CCCN2C(=O)CCC[C@@H]13 | -1
Cc1nc(S/C(=C/c2ccc(OCc3ccc(C(=O)O)cc3)cc2)C(=O)O)n[nH]1 | -2
CN(C(=O)c1cc(S(=O)(=O)N2CCOCC2)cs1)c1ccccc1 | -1
COC(=O)[C@@]12CCCCC3=C1N(CCC3)C(=O)[C@H]2CC(=O)N1CCOCC1 | -1
C[C@H]1[C@H](NC(=O)c2ccc(Cl)c(Cl)c2)CC[C@@]23CCCN2C(=O)CCC[C@@H]13 | 0
CC(=O)Nc1cccc(-c2ccnc3c2CC(C(=O)Nc2cccnc2)O3)c1 (stereo not drawn) | 5
CC12CC3(C)CC(C)(C1)CC(C(=O)NC(=S)N1CCOCC1)(C2)C3 | 0
Cc1cccc(N2CCN(C(=O)Cn3cccc3C(=O)c3ccccc3)CC2)c1C | 1
CC1(C)CC(=O)C=C(c2ccc(I)cc2)C1 | 2
On1c(-c2ccccc2)nc2ccccc21 | 11* | TTR inh HuH7=-8;TTR up confirm=0
Cc1ccc(CNc2ncnc3[nH]ncc23)cc1 | 1
Cc1cccc(NC(=O)CSc2nnc(C)n2Cc2ccccc2)c1 | 6
Cc1ccccc1CN1CCCCC(NC(=O)c2ccc(Br)cc2)C1=O (stereo not drawn) | -1
O=[N+]([O-])c1cc(Cl)ccc1-c1nc(-c2ccncc2)no1 | 10* | TTR inh HuH7=-3;TTR up confirm=0
CN1CC(=O)N2[C@@H](C[C@]3(c4c[nH]c5ccccc45)c4ccccc4N(S(=O)(=O)c4ccccc4)[C@H]23)C1=O | 0
CC(=O)Nc1sc2c(c1-c1nc3ccccc3s1)CCCN(C(C)C)C2 | 1
SMILES | TTR transcr act | others
O=C1COc2ccccc2C(c2nnnn2Cc2ccccc2)N1Cc1cccs1 (stereo not drawn) | 1
S=c1[nH]nc(COc2ccccc2)n1/N=C/C=C/c1ccccc1 | 20* | TTR inh HuH7=-4;TTR up confirm=1
NS(=O)(=O)c1ccc2nc(NC(=O)Nc3ccc(F)cc3)sc2c1 | -2
CCOC(=O)C1=C(CS(=O)(=O)c2ccccc2)NC(=O)NC1c1ccccc1 (stereo not drawn) | -1
COCCCNC(=O)c1cccc(OC)c1OC | -2
Cc1cc2nc(-c3ccco3)cc(C(F)(F)F)n2n1 | -1
CCC(C)[C@H](NC(=O)OC(C)(C)C)C(=O)N[C@@H](Cc1ccccc1)C(=O)OC (stereo partly drawn) | 2
CC(Oc1ccc2c(-c3ccccc3)cc(=O)oc2c1)C(=O)NCCCn1ccnc1 (stereo not drawn) | -1
COc1ccc(CN(C(=O)Cn2nnc3ccccc32)C(C(=O)NC(C)(C)C)c2ccco2)cc1 (stereo not drawn) | 9.9* | TTR inh HuH7=-9;TTR up confirm=0
O=C(NCCc1nc2ccccc2n1C/C=C/c1ccccc1)C1CCCCC1 | -1
Cc1cc(C)c(NC(=O)C(C)c2cccc(C(=O)c3ccccc3)c2)c(C)c1 (stereo not drawn) | 1
O=S(=O)(c1cc(Cl)ccc1Cl)N1CCC2(CC1)OCCO2 | 12* | TTR inh HuH7=-6;TTR up confirm=-1
Cc1noc(C)c1COc1ccc(C(=O)Nc2ccccc2)cc1 | 0
CCC(OC(=O)c1ccco1)C(=O)NCc1ccc(OC)cc1 (stereo not drawn) | -1
O=C(Nc1cccc(F)c1)c1cc(S(=O)(=O)N2CCC(C(=O)O)CC2)ccc1F | -1
Cc1cc(C)n(C(C)CC(=O)N2CCc3ccccc32)n1 (stereo not drawn) | 1

Bioassay records: PubChem, The Scripps Research Institute Molecular Screening Center
